Experimental data published in PubChem BioAssay AID1159580 (chemical genetic matrix, 2015).
“And” between values parts separate entries of the source, which are not always exact repeats. Equal values may be shown once. Screen size: about 5,500 compounds; about 2,000 (36%) were called active. About 18% were inconclusive and are not listed. No stated cut-off is given here; in the data, active means normalized growth mostly below about 0.91 (no sharp cut-off); inconclusive means no clear call, values can overlap the other calls; inactive means mostly above about 0.92. The list shows a part of the results.

Test: chemical genetic growth profiling, strain panel (AID 1159580);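 further: tested at 20 µM; growth read once vehicle control cultures reached saturation at 30 °C; 1 = growth at the plate median or of vehicle wells; lower values mean less growth of the strain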
Conditions: growth OD

Measured: normalized growth

CC(C)NCC(O)COc1cccc2[nH]ccc12 (stereo not given)
inactive: S. cerevisiae deletion strains, locus YJR075W, strain HOC1, hits give low values 1.01 | S. cerevisiae deletion strains, locus YKL009W, strain mrt4, hits give low values 0.966 | S. cerevisiae deletion strains, locus YKL068W, hits give low values 0.984 | S. cerevisiae deletion strains, locus YKL085W, strain MDH1 (second series), hits give low values 0.968 | S. cerevisiae deletion strains, locus YKL085W, strain MDH1, hits give low values 0.968 | S. cerevisiae deletion strains, locus YKL160W, strain elf1, hits give low values 1 | S. cerevisiae deletion strains, locus YKL190W, strain CNB1, hits give low values 0.993 | S. cerevisiae deletion strains, locus YKR001C, strain vps1, hits give low values 0.988 | S. cerevisiae deletion strains, locus YKR026C, strain gcn3, hits give low values 0.966 | S. cerevisiae deletion strains, locus YKR091W, strain srl3, hits give low values 0.992 | S. cerevisiae deletion strains, locus YLL026W, hits give low values 0.983 | S. cerevisiae deletion strains, locus YLL041C, strain sdh2, hits give low values 0.983 | S. cerevisiae deletion strains, locus YLR027C, strain aat2, hits give low values 0.985 | S. cerevisiae deletion strains, locus YLR039C, strain RIC1, hits give low values 0.962 | S. cerevisiae deletion strains, locus YLR058C, strain SHM2, hits give low values 0.996 | S. cerevisiae deletion strains, locus YLR102C, strain apc9, hits give low values 0.988 | S. cerevisiae deletion strains, locus YLR113W, strain HOG1, hits give low values 0.987 | S. cerevisiae deletion strains, locus YLR221C, strain rsa3, hits give low values 0.994 | S. cerevisiae deletion strains, locus YLR258W, strain gsy2, hits give low values 0.981 | S. cerevisiae deletion strains, locus YLR262C, strain YPT6 (second series), hits give low values 0.994 | S. cerevisiae deletion strains, locus YLR262C, strain YPT6, hits give low values 0.966 | S. cerevisiae deletion strains, locus YLR268W, strain sec22, hits give low values 0.953 | S. cerevisiae deletion strains, locus YLR320W, strain mms22, hits give low values 0.977 | S. cerevisiae deletion strains, locus YLR330W, strain CHS5, hits give low values 0.978 | S. cerevisiae deletion strains, locus YLR342W, strain FKS1 (second series), hits give low values 0.994 | S. cerevisiae deletion strains, locus YLR342W, strain FKS1, hits give low values 0.996 | S. cerevisiae deletion strains, locus YLR357W, strain rsc2, hits give low values 0.952 | S. cerevisiae deletion strains, locus YLR370C, strain arc18, hits give low values 0.974 | S. cerevisiae deletion strains, locus YLR371W, strain rom2, hits give low values 0.97 | S. cerevisiae deletion strains, locus YLR384C, strain iki3, hits give low values 0.992 | S. cerevisiae deletion strains, locus YLR418C, strain cdc73, hits give low values 1 | S. cerevisiae deletion strains, locus YML016C, strain PPZ1, hits give low values 0.995 | S. cerevisiae deletion strains, locus YML032C, strain rad52, hits give low values 0.984 | S. cerevisiae deletion strains, locus YML120C, strain ndi1, hits give low values 0.976 | S. cerevisiae deletion strains, locus YML124C, strain tub3, hits give low values 0.989 | S. cerevisiae deletion strains, locus YMR058W, strain fet3, hits give low values 0.977 | S. cerevisiae deletion strains, locus YMR078C, strain ctf18, hits give low values 0.981 | S. cerevisiae deletion strains, locus YMR125W, strain sto1, hits give low values 0.953 | S. cerevisiae deletion strains, locus YMR129W, hits give low values 0.974 | S. cerevisiae deletion strains, locus YMR205C, strain PFK2, hits give low values 0.968 | S. cerevisiae deletion strains, locus YMR223W, strain ubp8, hits give low values 1.03 | S. cerevisiae deletion strains, locus YMR231W, strain pep5, hits give low values 0.984 | S. cerevisiae deletion strains, locus YMR263W, strain SAP30, hits give low values 0.985 and 1 and 0.998 | S. cerevisiae deletion strains, locus YMR307W, strain GAS1, hits give low values 1 and 0.998 | S. cerevisiae deletion strains, locus YNL067W, strain RPL9B, hits give low values 0.992 | S. cerevisiae deletion strains, locus YNL071W, strain lat1, hits give low values 0.982 | S. cerevisiae deletion strains, locus YNL128W, strain TEP1, hits give low values 0.986 | S. cerevisiae deletion strains, locus YNL153C, strain GIM3, hits give low values 1.01 | S. cerevisiae deletion strains, locus YNL175C, strain NOP13, hits give low values 0.995 and 1.02 | S. cerevisiae deletion strains, locus YNL183C, strain NPR1, hits give low values 0.955 | S. cerevisiae deletion strains, locus YNL197C, strain WHI3, hits give low values 0.986 and 1.02 | S. cerevisiae deletion strains, locus YNL209W, strain ssb2, hits give low values 0.99 | S. cerevisiae deletion strains, locus YNL224C, strain SQS1, hits give low values 0.992 and 0.996 | S. cerevisiae deletion strains, locus YNL233W, strain BNI4, hits give low values 0.995 | S. cerevisiae deletion strains, locus YNL248C, strain rpa49, hits give low values 1 | S. cerevisiae deletion strains, locus YNL250W, strain rad50, hits give low values 0.986 | S. cerevisiae deletion strains, locus YNL271C, strain bni1, hits give low values 0.993 | S. cerevisiae deletion strains, locus YNL298W, strain CLA4, hits give low values 0.977 | S. cerevisiae deletion strains, locus YNL307C, strain MCK1, hits give low values 0.982 | S. cerevisiae deletion strains, locus YNL322C, strain KRE1 (second series), hits give low values 0.994 | S. cerevisiae deletion strains, locus YNL322C, strain KRE1, hits give low values 0.995 and 0.991 and 1.02 | S. cerevisiae deletion strains, locus YNR049C, strain mso1, hits give low values 0.975 | S. cerevisiae deletion strains, locus YNR052C, strain pop2, hits give low values 0.967 | S. cerevisiae deletion strains, locus YOL006C, strain TOP1, hits give low values 1.04 | S. cerevisiae deletion strains, locus YOL012C, strain htz1 0.915 | S. cerevisiae deletion strains, locus YOL147C, strain pex11, hits give low values 0.992 | S. cerevisiae deletion strains, locus YOR001W, strain rrp6, hits give low values 0.994 | S. cerevisiae deletion strains, locus YOR061W, strain CKA2, hits give low values 0.996 | S. cerevisiae deletion strains, locus YOR069W, strain VPS5, hits give low values 0.991 | S. cerevisiae deletion strains, locus YOR070C, strain gyp1, hits give low values 0.981 | S. cerevisiae deletion strains, locus YOR080W, strain dia2, hits give low values 0.983 | S. cerevisiae deletion strains, locus YOR083W, strain WHI5 (second series), hits give low values 1.02 and 0.995 | S. cerevisiae deletion strains, locus YOR083W, strain WHI5, hits give low values 1.01 | S. cerevisiae deletion strains, locus YOR106W, strain vam3, hits give low values 1 | S. cerevisiae deletion strains, locus YOR136W, strain idh2, hits give low values 0.995 | S. cerevisiae deletion strains, locus YOR144C, strain elg1, hits give low values 0.992 | S. cerevisiae deletion strains, locus YOR184W, strain ser1, hits give low values 0.988 | S. cerevisiae deletion strains, locus YOR231W, strain MKK1, hits give low values 1 | S. cerevisiae deletion strains, locus YOR265W, strain rbl2, hits give low values 0.982 | S. cerevisiae deletion strains, locus YOR270C, strain vph1, hits give low values 0.973 | S. cerevisiae deletion strains, locus YOR290C, strain snf2, hits give low values 0.963 | S. cerevisiae deletion strains, locus YOR316C, strain cot1, hits give low values 0.98 | S. cerevisiae deletion strains, locus YPL051W, strain arl3, hits give low values 0.996 | S. cerevisiae deletion strains, locus YPL055C, strain LGE1, hits give low values 1.01 and 0.998 | S. cerevisiae deletion strains, locus YPL078C, strain atp4, hits give low values 0.989 | S. cerevisiae deletion strains, locus YPL106C, strain sse1, hits give low values 0.979 | S. cerevisiae deletion strains, locus YPL240C, strain hsp82, hits give low values 0.98 | S. cerevisiae deletion strains, locus YPL241C, strain CIN2, hits give low values 0.991 and 0.996 | S. cerevisiae deletion strains, locus YPL256C, strain CLN2, hits give low values 0.99 | S. cerevisiae deletion strains, locus YPR119W, strain clb2, hits give low values 0.981 | S. cerevisiae deletion strains, locus YPR141C, strain kar3, hits give low values 0.993 | S. cerevisiae deletion strains, locus YPR163C, strain tif3, hits give low values 0.984 | S. cerevisiae deletion strains, locus YPR167C, strain met16, hits give low values 0.977 | S. cerevisiae deletion strains, strain wtn01, hits give low values 0.985 | S. cerevisiae strains, strain wild type, hits give low values 1
